According to PMC12670160, “A drug-repurposing screen of FDA- and EMA-approved drugs identifies two NF-κB inhibitors active against eumycetoma” (Journal of Antimicrobial Chemotherapy, 2025):
Counter-ions that a name gives are not always drawn. Like-named read-outs stand apart in the source and are kept apart here. About 130 (2.5%) of roughly 5,300 compounds showed an effect of 50% or more. This is one part of a sample in which strong results are shown more often than they occur.

Test system: M. mycetomatis strain mm55
Details: primary screen, metabolic activity vs growth control, 96 h, 2 µM, inhibitor

SMILES | % viability (Madurella mycetomatis metabolic activity at 2µM (%)) | % viability
CCCCCCCCCCCCCCOS(=O)(=O)O [ONC0003317, sodium tetradecyl sulfate] |  | 84.61%
CN1C(C(=O)Nc2ccccn2)C(=O)c2sccc2S1(=O)=O (stereo not drawn) [ONC0002886, tenoxicam] |  | 126.3%
O=C(Nc1cnc(Cl)nc1)c1ccc(F)c(F)c1 [ONC0001921, ica069673] |  | 29.87%
O=C1OC2(c3cc(I)c(O)c(I)c3Oc3c2cc(I)c(O)c3I)c2c(Cl)c(Cl)c(Cl)c(Cl)c21 [ONC0002798, rose bengal sodium salt] | 83.07% | 
OCC(O)COc1ccc(Cl)cc1 (stereo not drawn) [ONC0002159, chlorphenesin] |  | 67.41%
CC(=O)[C@]1(O)Cc2c(O)c3c(c(O)c2[C@@H](O[C@H]2C[C@H](N)[C@H](O)[C@H](C)O2)C1)C(=O)c1ccccc1C3=O [ONC0004533, idarubicin hcl] |  | 43.23%
C[C@H]1COC2=C1C(=O)C(=O)c1c2ccc2c1CCCC2(C)C [ONC0001081, cryptotanshinone] |  | 49.66%
Cc1csc2c(N[C@@H](C)CN3CCN(S(=O)(=O)c4ccc(Cl)c(Cl)c4)CC3)ncnc12 [ONC0001129, lpa2 antagonist 1] |  | 45.06%
N#Cc1cn([C@@H]2O[C@H](CO)[C@@H](O)[C@H]2O)c2ncnc(N)c12 [ONC0003230, toyocamycin] |  | 99.22%
Nc1ncnc2c1c(-c1cccc(OCc3ccccc3)c1)cn2C1CC(CN2CCCC2)C1 (stereo in doubt) [ONC0000263, nvpadw742] |  | 57.9%
CC(C)=CCC/C(C)=C/CC/C(C)=C/CCC(O)OC/C=C(\C)CCC=C(C)C (stereo not drawn) [ONC0000430, geranylfarnesylacetate gefarnate] |  | 66.04%
O=C(Oc1cccc2cccnc12)c1ccccc1 [ONC0003987, benzoxiquine] |  | 75.23%
Nc1nccc(/C=C/c2ccccc2)n1 [ONC0001621, tcn238] |  | 73.65%
